# Screen size: about 320,000 compounds; about 9,100 (2.8%) were called active. A call without a number means that no potency is given here. Roughly 3% stayed inconclusive and do not appear here. Calls come from the whole dose curve; as a rule, active = well fitted activation curve with a large enough effect; inconclusive = small, poorly fitted or top-dose-only effect; inactive = no such curve, though single readings can be large or run the other way. The full list was thinned out, with actives kept by preference.
# Assay: qHTS Assay for Rab9 Promoter Activators; note: nearly all actives have a fitted effect of over 60% in size
# Conditions: Huh7 Rab9 promoter-luciferase reporter, luminescence, 24 h; series mostly up to 9.22 µM
# How it was run: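 Using Huh7 cells stably transfected with Rab9 promoter–luciferase, compounds were incubated 24 h at 37 °C, 5% CO2; luciferase luminescence was read 10 min after reagent addition.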
# Potency is the fitted concentration of half-maximal effect.
Structure (SMILES),Potency,"activation, negative = inhibition"
COc1cccc(NC(=O)CN(C)CC(=O)c2c(N)n(Cc3ccccc3)c(=O)n(C)c2=O)c1,inactive,–
Cc1ccc(NC(=O)Nc2ccccc2)c(Br)c1,1780 nM (active),–
CCn1nnnc1SCC(=O)Nc1ccc(N(C)C)cc1,inactive,–
COc1ccc2nc(C)cc(Nc3cccc(C(=O)O)c3)c2c1,inactive,–
COc1ccc(-c2nnc(SC(C)C(=O)NC3CC3)o2)cc1 (configuration not stated),inactive,–
CC1CCN(c2c(NCc3ccc(C(=O)NCc4ccccc4)cc3)c(=O)c2=O)CC1,inactive,–
O=C(CN1CCCSc2ccccc21)N1CCN(S(=O)(=O)c2cccc(F)c2)CC1,inactive,–
O=C(NCC(=O)N1CCN(c2ccccc2F)CC1)c1cccs1,inactive,–
CC(C)CC(=O)N/C(N)=N/c1nc2ccccc2s1,2820 nM (active),–
CCOC(=O)C1CCCN(C(=O)c2ccc(C)c(S(=O)(=O)N3CCCCC3)c2)C1 (configuration not stated),inactive,–
Cc1nc(-c2ccc(Cl)cc2)sc1C(=O)CBr,inactive,–
CC(=O)Oc1cccc(C(=O)Nc2ccccc2NC(=O)c2cccc(OC(C)=O)c2)c1,inactive,–
Cc1ccn(-c2cccc(-n3ccc(C)n3)n2)n1,2820 nM (active),–
O=C(Nc1ccc(Sc2ccc(Br)cc2)cc1)c1ccco1,inactive,–
CCc1ccccc1NC(=O)CN(C)C(=O)c1cc(C2CC2)nn1-c1ccccc1,inactive,–
CC(=O)Nc1ccc(S(=O)(=O)N2CCN(S(=O)(=O)c3cccs3)CC2)cc1,inactive,–
Cc1cccc(NC(=O)Nc2nnc(-c3ccccc3)o2)c1,inactive,–
CS(=O)(=O)N1CCc2nc(-c3ccccc3)sc2C1,1580 nM (active),–
CC(=O)Oc1ccc(-c2cccc(C(=O)N3CCCCC3)c2)cc1,inactive,–
O=C(OCC(=O)N1CCCCCC1)c1cnc(Cl)c(Cl)c1,inactive,–
COc1ccc(OCc2cc(C(=O)N3CCCC3)no2)c2ccccc12,3980 nM (active),–
COc1ccc2ccn(C)c2c1,inactive,–

Structure (SMILES),Potency,"activation, negative = inhibition"
C=C(C)C1CC=C(C)/C(=N\NC(=O)CNc2ccccc2OC)C1 (configuration not stated),inactive,–
COc1ccc(C2Nc3ccccc3C(=O)N2c2ccc(F)cc2)cc1Cn1nnc2ccccc21 (configuration not stated),inactive,–
CC(C)OCCCNC(=S)N1CCC(C(=O)c2ccc3c(c2)OCCO3)CC1,inactive,–
COc1ccccc1-n1c(-c2cc(-c3ccco3)[nH]n2)n[nH]c1=S,inactive,–
CC(=O)Cn1ncc(N2CCOCC2)c(Br)c1=O,inactive,–
CCCCOC(=O)c1[nH]c(C)c(C(=O)OC)c1C,2820 nM (active),–
O=C(CSc1nc2ccccc2c(=O)n1-c1ccc(F)cc1)NC1CC1,inactive,–
Oc1ccc(CN2CCN(c3ncccn3)CC2)cc1,inactive,–
CSc1ccccc1N1CCN(CCCCCC(=O)NC2CCCc3ccccc32)CC1 (configuration not stated),–,-35.3% [at 46.1 µM] (inactive)
S=C(NCCc1ccccc1)N1CCCCC1,3160 nM (active),–
COCCn1c(C)cc(C2=NNC(=Nc3ccc(F)cc3)SC2)c1C,3550 nM (active),–
COc1cc(SC)ccc1C(=O)NCCOc1ccccc1Cl,3980 nM (active),–
O=C(Nc1nc2cc3c(cc2s1)OCCO3)c1cccc(S(=O)(=O)N2CCOCC2)c1,inactive,–
Cn1cc([N+](=O)[O-])c(C(=O)Nc2cnn(Cc3ccc(F)cc3)c2)n1,inactive,–
NC1CCN(O)C1=O (configuration not stated),inactive,–
COC(=O)[C@@H]1CCCN1C(=O)c1cc(COc2cccc3cccnc23)on1,inactive,–
O=C(Nc1cccnc1)c1noc2c1CCCCC2,1580 nM (active),–
COc1ccc(C2/C(=C(/O)c3ccccc3)C(=O)C(=O)N2C)c(OC)c1 (configuration not stated),inactive,–
COc1ccc(CC(=O)c2ccc(O)cc2O)cc1OC,inactive,–
CS(=O)(=O)c1sc2nc(-c3ccccc3)cc(-c3ccccc3)c2c1N,inactive,–
N/C(=N\OC(=O)c1cc(-c2ccccc2)nc2ccccc12)c1ccncc1,inactive,–
COC(=O)CSc1nc2ccccc2c(=O)n1Cc1ccccc1,inactive,–

Structure (SMILES),Potency,"activation, negative = inhibition"
CC(C)(CNC(=O)CNC(=O)C1CCCCC1)N1CCOCC1,inactive,–
Cc1ccc(S(=O)(=O)N2CCCCC2)cc1NC(=O)c1cccnc1,inactive,–
Cc1csc2nc(COC(=O)c3cccc(N(C)C)c3)cc(=O)n12,2820 nM (active),–
COc1ccc(C(=O)N/N=c2\oc3ccccc3cc2C(N)=O)cc1,inactive,–
CC1CCCCC1NC(=O)NC(=O)COC(=O)C1=NN(c2ccccc2)C(=O)CC1 (configuration not stated),inactive,–
Cc1cccc(Nc2nc(-c3ccccc3)cs2)n1,3980 nM (active),–
CCOc1ccc(N/C=C/C(=O)c2ccccc2)cc1,316 nM (active),–
O=C(NC1CC1)c1ccc2c(c1)NC(=O)c1ccccc1S2,inactive,–
Cc1ccc(-c2csc(-c3c[nH]c4ccccc34)n2)cc1,2510 nM (active),–
Cn1c(COc2ccc(Cl)cc2)nc2ccccc2c1=O,inactive,–
CCCCN(C(=O)C1CCC1)c1c(N)n(Cc2ccccc2)c(=O)[nH]c1=O,inactive,–
Fc1cccc(Cl)c1COc1ccc(-c2nnco2)cc1,inactive,–
Cc1ccc(NC(=O)CCC(=O)N2CCC(c3ccccc3)=N2)cc1S(=O)(=O)N1CCCCC1,inactive,–
CC(C)C(=O)Nc1ccc2oc(=O)ccc2c1,inactive,–
COc1ccc(C(=O)NCc2ccc(Cl)cc2)cc1S(=O)(=O)N1CCCC1,inactive,–
Cc1cc(C)c(C#N)c(SCC(=O)N(CC(C)C)C2CCS(=O)(=O)C2)n1 (configuration not stated),inactive,–
S=C(NNC(=S)NC1CC2C=CC1C2)NC1CC2C=CC1C2 (configuration not stated),inactive,–
COc1ccc2[nH]cc(CCN3C(=O)c4ccc(C(=O)O)cc4C3=O)c2c1,1000 nM (active),–
COc1ccc(NC(=S)N2CCCC(CO)C2)c(OC)c1 (configuration not stated),inactive,–
CN(CC(=O)NCC(c1ccccc1)N1CCCC1)S(=O)(=O)c1ccc(Cl)cc1 (configuration not stated),inactive,–
O=C(Nc1ccc(Cl)cn1)c1ccc2c(c1)OCCO2,562 nM (active),–
CC(=O)c1sc(NC(=O)CCN2C(=O)C3CC=CCC3C2=O)nc1-c1ccccc1 (configuration not stated),inactive,–

Structure (SMILES),Potency,"activation, negative = inhibition"
NC(=O)Cc1ccc2sc(-c3ccccc3)nc2c1,3550 nM (active),–
CNS(=O)(=O)c1cccc(C(=O)OCC(=O)N2c3ccccc3NC(=O)C2(C)C)c1,inactive,–
O=[N+]([O-])c1cc(S(=O)(=O)NCCc2ccccn2)ccc1Cl,inactive,–
COc1ccccc1-c1nn(Cc2ccccc2)cc1C(=O)N1CCN(c2ncccn2)CC1,inactive,–
COc1ccc(OCCCC(=O)NCCc2ccccc2)cc1,inactive,–
CC1CN/C(=C\C(=O)c2ccc(Br)cc2)C(=O)N1 (configuration not stated),501 nM (active),–
COCCCNC(=O)COc1cc(C)c(Cl)c(C)c1,inactive,–
COc1ccccc1-n1ccnc1SCC(=O)NC(C)(C)C,inactive,–
CCN(CC)S(=O)(=O)c1cc(C(=O)Nc2ccccn2)ccc1C,1780 nM (active),–
CC(=O)N1CCOc2ccc(S(=O)(=O)N3CCC(C(=O)Nc4ccccc4F)CC3)cc21,inactive,–
CC(=O)c1cc(C#N)c(N2CC(C)OC(C)C2)nc1C (configuration not stated),inactive,–
CO[C@H]1[C@@H]2C=CO[C@@H](O[C@H]3O[C@@H](CO)[C@H](O)[C@@H](O)[C@@H]3O)[C@@H]2[C@@]2(CO)O[C@@H]12,inactive,–
Cc1cccc(C(=O)NCC(=O)OCC(=O)N(C)CC(=O)Nc2ccccc2Cl)c1,inactive,–
CN1CCN(c2ccc(NC(=O)c3ccc4c(c3)[nH]c(=O)n4Cc3ccc(F)cc3)cc2)CC1,inactive,–
COc1ccc(/C=N/NS(=O)(=O)c2ccc(NC(C)=O)cc2)cc1,inactive,–
O=[N+]([O-])c1cc(Br)c(O)c(/C=N/Nc2nc3ccccc3s2)c1,inactive,–
Cc1ccc2nc(-c3ccc(NC(=O)c4cccnc4)cc3)oc2c1,199 nM (active),–
CCOC(=O)C1=C(COC(=O)[C@H](C)NS(=O)(=O)c2ccccc2F)NC(=O)NC1C (some centres not stated),inactive,–
COc1ccc(CNc2nccs2)cc1,inactive,–
Cc1ccc(CN2CC(C(=O)N3CCN(S(=O)(=O)c4ccccc4)CC3)CC2=O)cc1 (configuration not stated),inactive,–
O=C(c1cnn(-c2ccc(Cl)cc2)c1)c1ccccc1O,3550 nM (active),–
CC1=NN(C(N)=S)C(=O)C1N=Nc1cc(Cl)ccc1Cl (configuration not stated),inactive,–

Structure (SMILES),Potency,"activation, negative = inhibition"
Cc1ccc(-c2nc(COC(=O)c3c(C)noc3C)cs2)cc1,3550 nM (active),–
CCn1nc(C(=O)NNC(=O)C2CSC3(C)CCC(=O)N23)c2ccccc2c1=O (configuration not stated),inactive,–
CCC(=O)c1ccc(OCC(=O)Nc2ccc(N3CCCCC3)cc2)cc1,inactive,–
COc1ccc(NS(=O)(=O)c2ccc3oc(SCC(N)=O)nc3c2)cc1,inactive,–
Cc1cccc2cc3c(N)c(C(=O)N4CCCc5ccccc54)sc3nc12,inactive,–
CC(=O)c1c(C)[nH]c(C(=O)OCC(=O)Nc2c(C)n(C)n(-c3ccccc3)c2=O)c1C,inactive,–
Cc1ccccc1NC(=O)NNC(=O)OC(C)(C)C,inactive,–
COc1ccc(NC(=O)CCC(=O)Nc2nnc(C3CCCCC3)s2)cc1,inactive,–
Cc1cc(N/C=C\C(=O)c2ccc(Cl)c(Cl)c2)no1,2820 nM (active),–
COc1ccc(CNC(=O)c2ccc(NS(=O)(=O)c3ccc4[nH]c(=O)[nH]c4c3)cc2)cc1OC,inactive,–
Cc1ccc(C)c(NC(=O)c2cc(-c3cc(C)cc(C)c3O)n[nH]2)c1,inactive,–
O=C(Nc1ccc(Cl)cc1)c1ccsn1,1780 nM (active),–
O=C(c1ccc(Cl)c(S(=O)(=O)N2CCCCCC2)c1)N1CCN(c2ccc(O)cc2)CC1,inactive,–
CCOC(=O)c1ccccc1NC(=O)COC(=O)C(Cc1c[nH]c2ccccc12)NC(C)=O (configuration not stated),inactive,–
Cc1ccc(NC(=O)CCCNC(=O)c2ccc(Cl)cc2)cc1S(=O)(=O)N1CCOCC1,inactive,–
O=Cc1ccc(Oc2cccc(C(F)(F)F)c2)nc1,inactive,–
Cc1ccc(F)cc1S(=O)(=O)Nc1cccc(C(=O)N2CCCC(C(N)=O)C2)c1 (configuration not stated),inactive,–
COC(=O)c1cc2c(ccn2C)n1C,inactive,–
CCCCCCCCC(=O)NCCOc1ccccc1,inactive,–
